Most compounds without a hit are left out; they make up all but 7.5% or so of the library.
SMN2 splice enh = increases expression of the SMN2 splice variant; actives 2.8% (n = 210,000); AID 1458; Potency, µM (top dose mostly 46.1 µM), inactives show at the highest dose activity change, positive = activation, most hits filed as activators; HEK293 SMN2-luciferase splicing reporter, luminescence, 30-36 h; further: % of control where 0% means no effect; nearly all actives have a fitted effect of over 55% in size
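HEK293 cells carry an SMN2 minigene-luciferase reporter in which exon 7 inclusion puts luciferase in frame. Cells were seeded at 2000 cells/well, attached for 10-12 hours, then exposed to compounds for 30-36 hours at 37C before ONE-Glo luminescence.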
Luc counter = blocks Kinase-Glo luciferase, a counter-screen artifact; actives 0.28% (n = 200,000); Potency, µM (highest dose often 38.3 µM), inactives show at the highest dose activity change, negative = inhibition, actives largely listed as inhibitors; Q27757; Kinase-Glo luciferase, ATP luminescence, 8 min; further: on the % scale 0 is the no-effect control and ±100 the full control effect; nearly all actives have a fitted effect of over 60% in size
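Kinase-Glo luciferase light output from ATP and luciferin was measured with 10 uM ATP, within the enzyme's linear range. Buffer: 50 mM imidazole pH 7.2, 50 mM KCl, 7 mM MgCl2, 0.01% Tween 20, 0.05% BSA; luminescence read after 8 min at ambient temperature.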
Rab9 promoter act = activates the Rab9 promoter; Huh7 Rab9 promoter-luciferase reporter, luminescence, 24 h; Potency, µM (doses to about 9.22 µM), inactives show at the top dose activation, negative = inhibition, hits mostly activators; actives 2.8% (n = 320,000); AID 485297; further: % of control where 0% means no effect; nearly all actives have a fitted effect of over 60% in size
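Huh7 cells stably carrying Rab9 promoter–luciferase reporter, plated 1500 cells/well, compound added after 2 h and incubated 24 h at 37 °C; luciferase luminescence then read after 10 min with detection reagent.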
FLuc modulator = counter-screen for miR-21 project: firefly luciferase inhibitors or activators; purified FLuc, Km substrates, luminescence inhibition; Potency, µM (top dose mostly 57.5 µM), for the others: at the top dose activity change, negative = inhibition, usual class: inhibitors; actives 6.9% (n = 360,000); AID 588342;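 further: plate controls were vehicle for no effect and reference inhibitor for full effect; nearly all actives have a fitted effect of over 55% in size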
Target sequence (P08659 whole entry, looked up): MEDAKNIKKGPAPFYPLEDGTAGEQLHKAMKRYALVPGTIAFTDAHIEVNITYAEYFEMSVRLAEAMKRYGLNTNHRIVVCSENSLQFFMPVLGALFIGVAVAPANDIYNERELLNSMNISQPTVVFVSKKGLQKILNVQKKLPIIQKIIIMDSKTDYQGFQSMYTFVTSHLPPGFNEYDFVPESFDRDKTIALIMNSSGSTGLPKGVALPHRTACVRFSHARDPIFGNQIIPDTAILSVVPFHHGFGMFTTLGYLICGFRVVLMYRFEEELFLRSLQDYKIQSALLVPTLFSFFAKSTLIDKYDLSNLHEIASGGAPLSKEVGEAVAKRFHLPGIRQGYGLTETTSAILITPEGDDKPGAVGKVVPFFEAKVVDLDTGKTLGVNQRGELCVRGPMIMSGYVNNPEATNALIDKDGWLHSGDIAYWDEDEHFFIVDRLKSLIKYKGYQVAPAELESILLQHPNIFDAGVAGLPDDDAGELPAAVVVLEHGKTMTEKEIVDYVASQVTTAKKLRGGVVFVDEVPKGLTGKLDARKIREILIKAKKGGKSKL
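Purified P. pyralis luciferase, 10 nM final, with Km-level 10 uM D-luciferin and 10 uM ATP in 50 mM Tris acetate pH 7.5, 10 mM Mg acetate, 0.01% Tween-20, 0.05% BSA; 6-point qHTS titration about 60 µM downward; luminescence read.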
ELG1 genotoxic = inducers of genotoxicity in HEK293T ELG1-luciferase cells | actives 1.3% (n = 330,000) | Potency, µM (titrated, usually from 46 µM), for the others: at the highest dose activity change, positive = activation, actives largely listed as activators | AID 504466 | HEK293T ELG1-luciferase reporter, luminescence, 16 h; further: % of control where 0% means no effect; nearly all actives have a fitted effect of over 60% in size
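Quantitative HTS format in 1536-well plates. HEK293T ELG1-luciferase reporter cells receive test compound and are incubated 16 hr at 37 °C, 5% CO2; ONE-Glo added, 30 min room temperature, then luminescence read.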
NPC1 prom act = NPC1 promoter activation; Huh7 NPC1 promoter luciferase reporter, 24 h; Potency, µM (series often up to 9.22 µM), inactives show top-dose activation, usual class: activators; actives 2.4% (n = 320,000); further: % of control where 0% means no effect; nearly all actives have a fitted effect of over 60% in size
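Luminescence from an NPC1 promoter-driven luciferase reporter in stably transfected Huh7 cells was measured after 24 h compound treatment at 37 °C, followed by 10 min ambient incubation with luciferase detection reagent.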
An asterisk follows results filed as active; u = inconclusive; x = no result shown; [ ] = another dose, or the depositor's remark. The call rests on the fitted dose curve; in most records, active means well fitted curve in the direction sought with a large enough effect; inconclusive means small, poorly fitted or top-dose-only effect, or another doubt; inactive means no such curve, though single readings can be large; an effect the other way counts as inactive or inconclusive. Potency means the concentration at half of the fitted maximal effect.

SMILES	SMN2 splice enh	Luc counter	Rab9 promoter act	FLuc modulator	ELG1 genotoxic	NPC1 prom act
CCC(COC(=O)NC)NC(=O)Oc1cccc(C)c1 (stereo unspecified)	10.4%	6.0%	6.6%	-1.6%	3.2%	-3.4%
O=c1c2ccccc2[nH]c(=S)n1-c1ccc2c(c1)OCCO2	x	x	u	10.7µM*	15.1%	u
O=C(c1ccco1)c1cn(Cc2ccc(Cl)cc2)c2ccccc12	4.2%	-0.6%	-0.6%	u	4.7%	1.7%
COc1cccc2c1C(=O)c1c(O)c3c(c(O)c1C2=O)C[C@](O)(/C(C)=N\O)C[C@@H]3O[C@H]1C[C@H](N)[C@@H](O)[C@H](C)O1	-27.0%[9.22 µM]	-4.8%[7.66 µM]	x	x	x	x
O=C(Nc1ccncc1)c1cccn(Cc2ccccc2)c1=O	-74.6%	6.7%	-29.2%	-14.0%	0.9%	-26.8%
CS(=O)(=O)O[C@H]1CN2CCC1CC2	-8.9%[9.22 µM]	-2.8%[7.66 µM]	x	x	x	x
CN(C)C(=O)Oc1ccc(OC(=O)c2ccccc2)cc1	5.1%	u	-2.2%	6.75µM*	u	-3.9%
ClC(Cl)C(Cl)Cl	5.5%	x	x	x	x	x
c1ccc(CCN2CCCCCC2)nc1	-9.5%[9.22 µM]	-1.4%[7.66 µM]	x	x	x	x
COc1ccc(C[C@@H](N)c2ccc(OC)cc2)cc1	-9.7%[9.22 µM]	-3.5%[7.66 µM]	x	x	x	x
O=C1C=CC(=O)C(Cl)=C1	x	-3.0%[39.9 µM]	x	x	x	x
CN1CC=C(/C=C/c2ccc(-c3ccccc3)cc2)CC1	x	x	u	4.26µM*	u	3.16µM*
C=CC(C)(C)c1c2c(c(O)c3c(=O)c4ccc(O)c(O)c4oc13)C=CC(C)(C)O2	-92.4%	1.0%	x	x	x	x
O=C(C[C@H](c1ccccc1)c1c(O)c2ccccc2oc1=O)c1ccccc1	-3.8%[9.22 µM]	-3.7%[7.66 µM]	x	x	x	x
OCCNc1c2c(nc3ccccc13)CCCC2	-16.8%	1.5%	-10.0%	3.0%	-4.0%	-0.8%
O=C1NC(=O)C(=Cc2cc(Cl)ccc2OCc2ccc(C(=O)O)cc2)C(=O)N1	-9.1%	-7.1%	-1.3%	23.9µM*	0.3%	-1.7%
O=C(Oc1c(Cl)cc(Cl)c2ccccc12)N1CCCCC1	-12.6%	-1.5%	0.1%	u	u	6.5%
CCOC(=O)C1CCCN(C(=O)c2ccc3oc(Cc4ccccc4)nc3c2)C1 (stereo unspecified)	x	x	4.47µM*	12µM*	u	3.55µM*
CC(=O)Oc1c2c(c(CC=C(C)C)c3c1C(=O)C1=CC4CC5C(C)(C)OC(C/C=C(\C)C(=O)O)(C4=O)[C@]15O3)OC(C)(CCC=C(C)C)C=C2 (stereo partly specified)	-94.8%	0.3%	x	x	x	x
CCn1nc(-c2ccccc2)nc2c(=O)n(C)c(=O)nc1-2	7.08µM*	-3.7%	-31.4%	u	5.5%	-2.0%
COc1ccc(N2C(=O)/C(=C/c3cc(C)n(-c4ccc(C)cn4)c3C)C(=O)NC2=S)c(OC)c1	7.8%	1.3%	-14.2%	26.9µM*	13.0%	-0.5%
CN1C(=O)C(=Cc2ccc(Sc3ccccc3)o2)C(=O)N(C)C1=O	-2.4%	-2.1%	-4.8%	u	13.4%	-3.0%
CCc1cc2c(=O)n(C(C)C(=O)OC3CCCCC3)cnc2s1 (stereo unspecified)	11.2µM*	2.5%	u	15.1µM*	9.2µM*	u
COc1ccc(C(=O)Nc2cccc(S(=O)(=O)NCc3ccco3)c2)cc1	x	x	x	x	-3.3%	x
Cc1ccc(NC(=O)N(Cc2ccc3c(c2)OCO3)C2CCN(Cc3ccccc3)CC2)cc1C	x	x	x	-5.8%	x	x
CCC12CCN(C)CC1Oc1c(C)cccc12 (stereo unspecified)	x	x	x	-1.8%	x	x
CN(C)CCCNc1c2c(nc3ccc(Cl)cc13)CCCC2	-4.0%[9.22 µM]	1.8%[7.66 µM]	x	x	x	x
O=C(c1cc(-c2ccccc2)on1)N1CCC2(CC1)OCCO2	17.8µM*	-1.1%	3.98µM*	15.1µM*	u	u
